# Reference: PubChem BioAssay AID1671188 (National Center for Advancing Translational Sciences (NCATS), 2021)
# Where “and” joins values, the source holds several entries; their conditions need not be identical. Equal values may be shown once. Screen size: about 100,000 compounds; about 250 (0.25%) were called active. Entries that show only a call come without a potency. About 7% were inconclusive and are not listed. This is one part of a sample in which actives are shown more often than they occur. Calls come from the whole dose curve; as a rule, active = well fitted inhibition curve with a large enough effect; inconclusive = small, poorly fitted or top-dose-only effect; inactive = flat fitted curve, though single readings scatter. Some structures have more than one record in an assay (separate samples or runs), and their calls can disagree.
# Target: Alanine aminotransferase 2 (Homo sapiens) (UniProt Q8TD30)
# Test: Primary qHTS assay for inhibitors of Glutamate pyruvate transaminase 2 (GPT2); note: nearly all actives have a fitted effect of over 60% in size
# Conditions: Recombinant GPT2, coupled pyruvate oxidase/HRP Amplex Red fluorescence; series mostly up to 57.7 µM
# Procedure: Assay Provider: Zhenghe John Wang Ph.D.
# Case Western Reserve University, Cleveland OH
# Glutamate pyruvate transaminase 2 (GPT2) catalyzes the reversible transamination of glutamate and pyruvate to provide a-ketoglutarate and alanine. We have optimized an assay for GPT2 enzymatic activity that couples pyruvate formation to detection of fluorescence using an established pyruvate oxidase/horseradish peroxidase / Amplex Red system.
# Screening conditions were 250uM a-KG, 2mM L-alanine, and 10ng/uL GPT2 in […] of solution; 10uL of Amplex reaction mix (outlined below) were added so that final concentrations of Amplex reagents in 50uL were 0.2mM ThPP, 0.2U/mL PO and HRP, and 50uM Amplex.
# NOTE: The volume of GPT2 in the system depends on the activity of it. The activity is different every batch. You need to test the activity before the assay. For full plate assay with automation, plate 20uL of GPT2 buffer to pin into, then add 10uL of GPT2 dilution followed immediately by 10uL of substrate dilution. 2 Columns of the plate were devoted to GPT2 buffer ([…] PH7.5, 0.0001% Tween) + 50uM AOA (known GPT2 inhibitor) to serve as a positive control. Complete the assay as normal. Amplex-red buffer: […] PH7.5, 1 mM EDTA, 1 mM MgCl2.
# 1. Combine a-KG and L-alanine at desired concentrations and incubate for at least 10 minutes at 37C. Stocks of L-alanine and a-KG are diluted in distilled water. However, the stocks were diluted in GPT2 buffer for the assay.
# 2. Prepare GPT2 dilution at the desired concentration in GPT2 buffer.
# 3. Plate 40uL of GPT2 dilution with 40uL of substrate dilution and let incubate for 30 minutes at room temperature.
# 4. Add 20uL of Amplex reaction mix prepared as follows: 1.5uL 200U/mL Horseradish Peroxidase, 200mM Thiamine Pyrophosphate, 200U/mL Pyruvate Oxidase; 7.5uL 10mM Amplex Red; 288uL Amplex Buffer.
# 5. Incubate for 30 minutes at room temperature in the dark, then image using AM_Amplex_Fluorescence on plate reader nearest the window.
# Potency is the fitted concentration of half-maximal effect.
# Alanine aminotransferase 2 (Homo sapiens), sequence (Q8TD30 whole entry, looked up): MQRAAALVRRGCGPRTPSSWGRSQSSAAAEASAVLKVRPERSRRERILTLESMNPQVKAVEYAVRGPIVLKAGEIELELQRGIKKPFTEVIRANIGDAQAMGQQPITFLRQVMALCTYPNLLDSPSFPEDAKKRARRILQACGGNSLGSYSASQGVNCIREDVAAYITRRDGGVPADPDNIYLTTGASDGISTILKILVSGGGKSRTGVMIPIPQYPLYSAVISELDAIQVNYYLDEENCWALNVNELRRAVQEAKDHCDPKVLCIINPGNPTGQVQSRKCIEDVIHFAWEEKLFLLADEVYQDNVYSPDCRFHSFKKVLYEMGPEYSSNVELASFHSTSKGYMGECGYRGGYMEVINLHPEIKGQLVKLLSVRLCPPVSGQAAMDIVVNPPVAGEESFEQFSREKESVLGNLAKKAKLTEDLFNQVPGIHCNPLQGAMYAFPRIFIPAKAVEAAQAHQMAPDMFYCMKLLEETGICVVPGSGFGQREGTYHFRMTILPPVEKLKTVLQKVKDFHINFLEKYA
Compound,Potency,"activity change, negative = inhibition"
CN1CCN(C(=O)c2ccc3oc(-c4ccncc4Cl)nc3c2)CC1,inactive,
Cc1ccc(NC(=O)C2CCc3nnc(C4CCN(C(=O)NC(C)(C)C)CC4)n32)cc1 (configuration not stated),inactive,
Cc1ccc(C(=O)N2CC(n3c(C)cnc3-c3ccccc3)C2)cn1,inactive,
O=C(NCCCc1ccccc1)c1n[nH]c2c1CN(C(=O)C1CC1)CC2,inactive,
CNC(=O)c1ccccc1Nc1nc(Nc2ccc(N3CCOCC3)cc2OC)ncc1Cl,10.9 µM (active) and 7.08 µM (active),
CCC1=C(C(=O)OC)C(c2ccccc2)N2C(CC(=O)N3CCCC3)=CSC2=N1 (configuration not stated),inactive,
CCC1=C(C(=O)OC)C(c2cccc(OC)c2)N2C(CC(=O)N3CCOCC3)=CSC2=N1 (configuration not stated),inactive,
Cc1ccc(C(=O)Nc2ccc(C(O)[C@H]3COCC(=O)N3Cc3ccccc3F)cc2)cc1 (some centres not stated),inactive,
Cc1ccccc1-c1cn(C)c(=O)n2cc(CNc3ccccc3)nc12,,0.941% [at 88.5 µM] (inactive)
Cc1ccc(C)c(CN2C(=O)NC3(CCCN(C(=O)c4ccc(C)c(F)c4)C3)C2=O)c1 (configuration not stated),inactive,
O=C(c1ccc(F)cc1)N1CCCC(C(=O)N2CCCC2c2nc3ccncc3[nH]2)C1 (configuration not stated),inactive,
COc1cccc(CN2C(=O)OC3(CCN(C(=O)c4scnc4C)CC3)C2(C)c2cccnc2)c1 (configuration not stated),inactive,
CC(C)(O)CCc1ccc(C(=O)N2CCOc3ccc(Cl)cc3C2)cc1,inactive,
O=C1COCC2(CN(c3ccc(C(F)(F)F)cn3)C2)CN1c1cccnc1,inactive,
CCc1cccc2c(C(CC(=O)NCC(C)C)c3ccccc3OC)c[nH]c12 (configuration not stated),inactive,
Cc1nn(C(=O)CCC(=O)N2CCC(CCOc3ccccc3)C2)c2ccccc12 (configuration not stated),inactive,
CC(=O)c1ccc(NC(=O)O[C@@H]2CO[C@H]3[C@@H]2OC[C@@H]3Nc2nccc(-c3ccco3)n2)cc1,inactive,
CN(CC1CCOCC1)C(=O)Nc1ccc(Cl)cc1,inactive,
COC1CN(c2ccc(C)cc2)C12CCN(C(=O)Cc1cccc(F)c1)CC2 (configuration not stated),inactive,
O=C(Cn1nc2c(cc1=O)CCCC2)NCCn1ccc2ccc(Cl)cc21,inactive,
COc1ccc(CN2CCn3c(nn(-c4ccncc4)c3=O)C2)cc1,inactive,
O=C(Nc1cccc(F)c1)N1CCC2(CC1)SCC(=O)N2Cc1ccco1,inactive,
Cc1cc(Nc2cc(N3CCN(C)CC3)nc(Sc3ccc(NC(=O)C4CC4)cc3)n2)n[nH]1,inactive and 27.3 µM (active),
CN1C[C@@H](C(=O)Nc2ccccc2)[C@H](C2CCNCC2)C1,inactive,
O[C@@H]1C[C@@H](c2nc(-c3cccnc3)no2)N(Cc2cccs2)C1,inactive,

Compound,Potency,"activity change, negative = inhibition"
C=CCNC(=O)C1N(C(C)C)C(=O)C12CCCC2 (configuration not stated),inactive,
O=C1NC(C(=O)NCc2ccccn2)Cn2cccc21 (configuration not stated),inactive,
CN(C)C(=O)c1ccc2oc(-c3ccnc(Cl)c3)nc2c1,inactive,
CCOC(=O)C1CCN(C(=O)c2nc3sccn3c2-c2ccc(OC)cc2)CC1,inactive,
Cc1cccc(-c2cccc(CN3CCC(NC(=O)Cc4ccc(F)cc4)CC3)c2)c1,inactive,
COc1cccc(CN(C)C2CCc3nn(C)c(=O)n3CC2)n1 (configuration not stated),inactive,
CN(C)CCNC(=O)c1cccnc1OC1CCNCC1,inactive,
O=C(CCn1cnnn1)N1CCC(N2C(=O)C3(CCCC3)C2c2ccccc2)CC1 (configuration not stated),inactive,
CCC(C)Oc1ccccc1CN1CCC(CO)(CN2CCCC2)CC1 (configuration not stated),inactive,
CCOC(=O)c1ccc(NC(=O)Cn2c(N3CCOCC3)nc(CC)cc2=O)cc1,inactive,
CC(C)c1ccc(CN2CCC3(CC2)COCCN3C(=O)c2ccc3[nH]ncc3c2)cc1,inactive,
CO[C@@H]1COCC[C@H]1NC(=O)c1cn(CCN2CCNCC2)nn1,inactive,
COCCN1C(=O)CCC2(CNC(=O)c3ccncc3)CCC=C12 (configuration not stated),inactive,
O=C(c1cccc(Cl)c1)N1CCC(C(=O)N2CCC(N3CCOCC3=O)CC2)CC1,inactive,
O=C(c1cncc(Br)c1)N1CCC(Cc2nc(C3CCOCC3)no2)CC1,inactive,
Cc1noc(C)c1S(=O)(=O)N1CCC(c2noc(-c3ccncc3)n2)C1 (configuration not stated),inactive,
Cc1ccc(C(=O)N2CCCC(c3nc(-c4ccccc4)no3)CCNC(=O)CC2)cn1 (configuration not stated),inactive,
Cc1ccc(Nc2ccnc(N3CCC(C(=O)Nc4ccccc4F)CC3)n2)cc1,inactive,
O=C(NCCn1ccc2ccc(Cl)cc21)C1CC(=O)N(c2n[nH]c3ccccc23)C1 (configuration not stated),inactive,
COCCC1(NS(C)(=O)=O)CCN(S(=O)(=O)c2ccc3c(c2)OCCO3)CC1,inactive,
O=C(NCCc1ccccc1F)c1cn2cc(-c3cccc(C(F)(F)F)c3)sc2n1,inactive,
COCC(=O)N1CCC(N2C[C@H](OC)[C@@H]2c2ccncc2)CC1,inactive,
O=C1[C@H]2CN(Cc3ccc(Cl)c(F)c3)C[C@H]2C(=O)N1CCc1ccccc1,inactive,
Cc1noc(C)c1CCCNC(=O)c1ccc(N(C)C2CCOC2)nc1 (configuration not stated),inactive,
CN(Cc1ccsc1)Cc1nc(C(c2ccccc2)c2ccccc2)no1,inactive,

Compound,Potency,"activity change, negative = inhibition"
c1ccc2c(CN3CCC[C@H]3c3nc(-c4ccnc(N5CCOCC5)c4)no3)c[nH]c2c1,inactive,
CN1CCOC[C@H]2CCN(C(=O)c3ccsc3)C[C@H]21,inactive,
O=C1NCCCCCCN(C(=O)c2cccs2)[C@H]2C[C@H](c3nc(Cc4ccccc4)no3)C[C@@H]12,inactive,
O=C(NCc1ccncc1)c1ccc(CN2C(=O)NC3(CCS(=O)(=O)CC3)C2=O)cc1,inactive,
CCC(=O)Nc1cc(C(=O)NCc2ccc(N3CCOCC3)cc2)c2ccc(C)nc2c1,inactive,
c1ccc2c(c1)CNC1(CCN(Cc3cccc4ccccc34)CC1)CO2,inactive,
COc1ccc(CC(=O)N2CCN(C(=O)c3nc4cccnc4n(Cc4ccc(OC)cc4)c3=O)CC2)cc1,inactive,
O=C(NCC(F)(F)F)c1nc2cccnc2n(CCc2ccccc2)c1=O,inactive,
Cc1ccc(S(=O)(=O)CCNC(=O)c2cc3n(n2)CCCNC3)cc1,inactive,
O=C(NCc1cccnc1)[C@@H]1C[C@@H](O)CN1C1CCN(C(=O)C2(c3ccccc3)CC2)CC1,inactive,
NC(=O)c1cccnc1N1CCN(CC2(O)CNCCOC2)CC1 (configuration not stated),inactive,
CC1=C(C(=O)OC(C)(C)C)C(c2ccccc2F)N2C(CC(=O)N3CCCC3)=CSC2=N1 (configuration not stated),inactive,
COc1cc2c(cc1OC)C(CNC(=O)c1cccc(Cl)c1)N(C(=O)Nc1ccccc1)CC2 (configuration not stated),inactive,
COc1ccccc1OC(C)(C)C(=O)N1CC(C)(C)[C@@](C)(O)C1,inactive,
COCc1cc(C[C@@H]2C[C@H](NC(=O)Nc3ccccc3)C2(C)C)no1,inactive,
N#Cc1ccc(CN2CCC3(Cc4ccccc4NC3=O)C2)cc1 (configuration not stated),inactive,
CC(C)Cn1c(=O)c(C(=O)N2CCN([S+](=O)([O-])c3cccc(C(F)(F)F)c3)CC2)nc2cccnc21,inactive,
COc1ccc(CC(=O)NC2CCN(Cc3ccc(-c4ccccc4OC)cc3)C2)cc1 (configuration not stated),inactive,
O=C(NCc1ccc(Cl)nc1)c1cnn2ncccc12,inactive,
CC(=O)Nc1ccc(C2(C(=O)NCc3ccc(Cl)cc3)CCC2)cc1,inactive,
CC(=O)N1C[C@@H]2CCCN3CCC[C@@H]([C@H]23)[C@H]1CCCC(=O)N1CCN(C2CCN(C)CC2)CC1,inactive,
COc1ccc(C(=O)N(C)Cc2ccc(F)cc2)cc1,,0.769% [at 88.5 µM] (inactive)
CN1CCC(N2CCC[C@H]2c2nc(-c3ccc(OC4CCCCC4)nc3)no2)CC1,inactive,
COc1ccc(C(=O)N2CC[C@@H](CC(=O)O)[C@@H](CCN3C[C@@H]4C[C@H](C3)c3cccc(=O)n3C4)C2)cc1,inactive,
O=C(c1ccc(C(F)(F)F)cc1)N1CCN(c2ccnc3ccnn23)CC1,inactive,

Compound,Potency,"activity change, negative = inhibition"
Cc1noc(C)c1-c1cc2c(cc(C)n2C)c(NCCCn2ccnc2)n1,inactive,
Cc1cc2nc3n(c(=O)c2n1CC(=O)Nc1ccc2c(c1)OCO2)CCCCC3,inactive,
O=C(NCc1cccc(Cl)c1)c1ccc2nnc(Cc3ccc(Cl)cc3)n2c1,inactive,
COCCN1C(=O)CCC2(C(=O)NCc3cn[nH]c3C)CCCC=C12 (configuration not stated),inactive,
CC(C)c1noc(-c2cn(C3CCN(C(=O)c4cccc(C#N)c4)C3)nn2)n1 (configuration not stated),inactive,
Cc1ccccc1CN1CCc2ncc(C(=O)NCCOc3ccccc3)n2CC1,inactive,
CC(=O)N1CC2(CCN(Cc3cccnc3)CC2)Cc2ccccc21,inactive,
COc1ccc(-n2cccn2)c(CN2CCC3(CCNC(=O)CC3)CC2)c1,inactive,
CC[C@H]1CN(C(=O)NC(C)C)CC[C@H]1CC(=O)Nc1ccccc1,inactive,
Cc1noc(C)c1[S+](=O)([O-])NC1CCN(Cc2ccc(-c3ccsc3)cc2)C1 (configuration not stated),inactive,
CCC(C)(C)C(=O)N1CC(c2nnc(-c3ccncc3)o2)C2(CCOCC2)C1 (configuration not stated),inactive,
COCCn1nc2n(c1=O)CCN(C(=O)c1ccco1)CC2,inactive,
O=[S+]([O-])(c1cccs1)N1CCN(c2nccc(Nc3ccccc3F)n2)CC1,inactive,
O=C1NCCOCCN(S(=O)(=O)c2cccs2)[C@@H]2CCCC[C@H]12,inactive,
COc1ccccc1Nc1ncc2c(n1)CN(C(=O)COc1ccccc1)CCN2,inactive,
CNCC(O)c1ccc(O)c(O)c1 (configuration not stated),6.31 µM (active),
O=C(CCc1nnn2c1CN(C(=O)NCc1ccc(F)cc1)CC2)N1CCOCC1,inactive,
Cc1nc(C)c(C(=O)N2CCc3nnc([C@@H]4C[C@@H](O)CN4C(C)C)n3CC2)s1,inactive,
O=C1NC2(Cc3ccccc31)CN(Cc1ccc(F)cc1)C2,inactive,
CN(C)[C@H]1CCCCN(CC2CCC(N)CC2)C1 (some centres not stated),inactive,
CC(=O)N[C@H]1CN(c2cncc(C(=O)N3CCCC3)n2)C[C@@H]1C1CC1,inactive,
COc1ccccc1Cn1c(=O)c(C(=O)NCc2ccc(F)cc2)nc2cccnc21,inactive,
